Measured values reported in PubChem BioAssay AID504892 (The Scripps Research Institute Molecular Screening Center, 2011).
Unmarked numbers belong to inactive results. Calls of active or inactive are those of the source. No rule for the calls is given here.

Molecular target: sn-1-specific diacylglycerol lipase ABHD11 (Homo sapiens) (UniProt Q8NFV4)
Assay: ABHD11 inhibitors, late-stage follow-up, gel-based ABPP, fluorescence, human isoform (AID 504892)
Conditions: human ABHD11 proteome; at 20 µM (top of the series) unless noted

sn-1-specific diacylglycerol lipase ABHD11 (Homo sapiens), sequence (Q8NFV4 whole entry, looked up, canonical isoform): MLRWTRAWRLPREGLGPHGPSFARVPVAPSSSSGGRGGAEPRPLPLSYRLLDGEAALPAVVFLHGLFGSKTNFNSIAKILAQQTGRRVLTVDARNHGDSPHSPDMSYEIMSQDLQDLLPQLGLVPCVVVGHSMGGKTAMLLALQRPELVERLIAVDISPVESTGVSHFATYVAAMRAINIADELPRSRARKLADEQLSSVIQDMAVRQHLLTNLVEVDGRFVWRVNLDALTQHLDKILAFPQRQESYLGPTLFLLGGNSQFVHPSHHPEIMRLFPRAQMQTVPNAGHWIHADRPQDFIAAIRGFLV

| Structure (SMILES) | inhibition |
| --- | --- |
| CCC1CCCCN1C(=O)n1ncc(C(O)(c2ccccc2)c2ccccc2)n1 (configuration not stated) | 100% [at 0.15 µM] (active) |
| CCC1CCCCN1C(=O)Oc1ccc([N+](=O)[O-])cc1 (configuration not stated) | 0% |
